From PubChem BioAssay
Pf Dd2 inh: Plasmodium falciparum Dd2 growth inhibition | P. falciparum Dd2 growth, SYBR Green, 72 h | Potency, µM (top dose mostly 28.9 µM), inactives show at the highest dose activity, negative = inhibition, hits mostly inhibitors | 120,000 compounds, 4.3% hits; active = well fitted inhibition curve with a large enough effect;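 note: plate controls were DMSO vehicle for no effect and reference drug for full effect; nearly all actives have a fitted effect of over 65% in size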
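Infected erythrocytes (Dd2, 0.3% parasitemia, 2.5% hematocrit final) are added to compound in RPMI-1640/Albumax II medium, grown 72 h at 37C in low oxygen, then lysed with saponin/Triton-X containing SYBR Green and read by fluorescence.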
Active calls of the source: *; i = inactive; [ ] = another dose, or the depositor's remark. Shown is part of a subset that was picked to be rich in hits. Potency is the fitted concentration of half-maximal effect.

SMILES | Pf Dd2 inh
CC(=O)N1CCN(C(=O)C[C@@H]2CCNC[C@@H]2Cc2cc(-c3ccccc3)on2)CC1 | i
O=C1NC(=NC2CCCCC2)C2(CCN(Cc3cccnc3)C2)N1c1cccnc1 (stereo not drawn) | -4%
Cn1cc(CN2CCN(C(c3ccccc3)c3ccccc3)CC2)cc1C#N | 3.2µM*
Cc1cc(S(=O)(=O)N2C[C@@H](F)C[C@H]2C(=O)N2CCc3ccccc3C2)ccc1F | 37%
Cn1ccnc1C(=O)N1CC(F)(F)C[C@H]1c1nc(C2CC2)no1 | 22%
CC(C)NC(=O)C[C@@H]1C[C@H]2O[C@H](CNC(=O)NC3CCCCC3)[C@@H](O)[C@H]2O1 | 14%[44.1 µM]
Cc1cccc(-c2ocnc2C(=O)N2CCC3(CC2)CC(O)CCO3)c1 (stereo not drawn) | 4%
COc1ncc(-c2ccc3ncn(-c4ccc(F)cc4F)c(=O)c3n2)cn1 | -18%[44.1 µM]
CNC(=O)C1(N2CCC[C@H]2C(=O)NCCN(C)C)CCCCC1 | 7%[44.1 µM]
CC(=O)N1CCCN(C(=O)c2cnc3cc(C)nn3c2)CC1 | 14%[44.1 µM]
Cc1cc(-c2ccccc2)nc(CN2CC[C@@](O)(C3CCC3)[C@H](C)C2)n1 | 10µM*
Cn1ccc2c(C(=O)NCc3cccnc3)nc(Nc3ccccc3)cc21 | -3%[44.1 µM]
O=S(=O)(c1ccc(F)cc1)N1CCC(n2cnnc2C2CC2)CC1 | i
COc1ccc(CCNC(=O)C(=O)Nc2ccccc2F)cc1 | i
COc1cc(CN2CCC3(CC2)CC(O)CCO3)cc(OC)c1 (stereo not drawn) | -8%
COCC(=O)N1CCN(C(=O)c2cccnc2)C[C@H]1C(=O)N[C@@H](CC1CCCCC1)C(N)=O | 12%
Cc1noc(C)c1C(=O)N1Cc2ccccc2CC2(CCCN(CC3CCNCC3)C2)C1 (stereo not drawn) | -12%
CC(C)NC(=O)N1CCC2(CC1)NCCc1c2[nH]c2ccccc12 | i
COc1ccc(C(=O)N2CCn3c(nnc3-c3ccccc3)C2)cc1 | i
CCCCN1CCN(C(=O)c2cc(Cl)c(C)c(Cl)c2)CC1=O | -7%
Cc1cn2nc(C(=O)N3CCC(NC(=O)c4cccc(C#N)c4)CC3)cc2c(=O)[nH]1 | 2.8µM*
CCCC(=O)NCC(c1ccc2c(c1)OCO2)N1CCN(c2ccccc2)CC1 (stereo not drawn) | 0%
CN1CCCC(CN(CCc2ccccc2)C(=O)c2cc[n+]([O-])cc2)C1 (stereo not drawn) | -16%
CC(C)NC[C@H]1O[C@@H]2C[C@@H](CC(=O)N3CCOCC3)O[C@@H]2[C@@H]1O | 23%[44.1 µM]
COCCN[C@@H]1C[C@@H]2c3[nH]c4ccccc4c3C[C@@H](C(=O)OC)N2[C@H](c2cccc(OC)c2)C1 | 5µM*
SMILES | Pf Dd2 inh
CCn1ccc(C(=O)N2CCC([C@H]3[C@@H](OC)C(=O)N3C(C)C)CC2)n1 | 29%
COc1ccc(CNC(=O)C2CCCN(S(=O)(=O)c3cccc4nsnc34)C2)cc1 (stereo not drawn) | -19%
Cc1cccc(CNC(=O)c2c(C)noc2-c2ccc(C(C)(C)C)cc2)c1 | -11%
CCc1cccc2c(C(CC(=O)NC(C)CC)c3ccc(OC)c(OC)c3)c[nH]c12 (stereo not drawn) | -4%
COc1ccc(C)cc1NC(=O)c1oc2ccc(S(=O)(=O)N3CCOCC3)cc2c1C | 33%
CC1=C[C@@H](CNC(=O)CC2(CC(=O)O)CCCC2)[C@H](C(C)C)C[C@H]1Cc1nc2ccc(F)cc2[nH]1 | i
O=C(NCC(F)F)C1CN(c2ccc(F)cc2)C(=O)N1 (stereo not drawn) | 2%[44.1 µM]
O=C1c2cnc(-c3ccoc3)nc2OCCN1Cc1ccc(F)cc1F | i
CCn1cc(C(=O)N2CCN(c3ccccc3F)CC2)c(=O)c2cc(S(=O)(=O)N(C)C)ccc21 | 39%
Cc1cnc(C2CCC2)n1CCNS(=O)(=O)c1ccccc1 | i
CC(C)c1ccc(NC(=O)C2CCN(C(=O)c3ncn4c3COC(c3ccc(F)cc3)C4)CC2)cc1 (stereo not drawn) | -16%
COc1ccc2c(c1)-c1nc(NC(=O)c3ccccc3F)sc1CC2 | -16%
OCC1(CN2CCCC2)CCN(Cc2cc(F)cc(F)c2)CC1 | i
COc1ccccc1/C=C/CN1CCCC(CNC(=O)COc2ccccc2OC)C1 (stereo not drawn) | 7.9µM*
Cc1noc(C)c1Cc1ccc(C(=O)N2CCC(C)(c3noc(-c4ccccn4)n3)CC2)o1 | -8%
COC(=O)c1cn([C@H]2CO[C@H]3[C@@H]2OC[C@@H]3NCc2ccco2)nn1 | -4%[44.1 µM]
COc1ccc(CCN2C(=O)N(c3ccc(F)cc3)C(=O)C2CC(=O)Nc2ccccc2)cc1OC (stereo not drawn) | i
O=S(=O)(N[C@H]1[C@H](O)[C@H](O)C[C@@H]1c1ccccc1)c1ccccc1 | i
CCN(CC)Cc1ccc2c(c1)CN(C(=O)N(CC)CC)CCO2 | -15%
O=C1N(Cc2cccc(F)c2F)CCCC1(O)CN1CCNCC1 (stereo not drawn) | -2%
CCc1ccccc1Nc1sc(C(=O)c2ccccc2)c(N)c1S(=O)(=O)c1ccccc1 | 11µM*
O=C(Nc1ccc(F)cc1)N[C@H]1[C@H](O)[C@@H](N2CCC(Cc3ccccc3)CC2)[C@@H]2OC[C@H]1O2 | i
Cc1ccccc1C(=O)NCC(c1ccc(N(C)C)cc1)N1CCCC1 (stereo not drawn) | -19%
CN1CC(=O)N(C2CCCNC2)Cc2c(NCCO)ncnc21 (stereo not drawn) | 15%
O=C(NCc1cccn1Cc1ccccc1)Nc1cccc(C(F)(F)F)c1 | 8.9µM*
SMILES | Pf Dd2 inh
Cc1ccsc1C(=O)NCCC1CCN(C(=O)Nc2cc(F)cc(F)c2)CC1 | i
O=C(C1CC1)N1CCc2nc(-c3ccccc3)nc(-c3ccc(Cl)cc3)c2C1 | i
COc1cc(Cl)ccc1C(=O)N1CCC2(CC1)CC(O)CCO2 (stereo not drawn) | -11%
CO[C@H]1[C@H](NC(=O)c2cc(C)oc2C)c2ccccc2C12CCNCC2 | -3%
COc1ccccc1CC(=O)NCC1CCN(c2cnn(C)c(=O)c2)C1 (stereo not drawn) | -8%
CCOc1ccc(-c2nnc(SCC(=O)c3ccccc3)n2-c2ccccc2)cc1 | 21%
CCc1cccc2c(C(CC(=O)N3CCc4ccccc4C3)c3cccc4c3OCO4)c[nH]c12 (stereo not drawn) | 8.9µM*
CN(C)c1ccc(C(=O)N[C@H]2CC(C)(C)[C@@H]3C[C@@](C)(O)CC[C@]23CCC(=O)NC2CC2)cc1 | i
COc1ccc(CNC(=O)C[C@@H]2c3nc(NC(=O)c4cccs4)sc3C[C@@H]3[C@](C)(CO)[C@H](O)CC[C@]32C)cc1 | 4µM*
COc1ccc(CCNC(=O)c2ccc3nc(C)cn3c2)cc1 | -5%
CC(C)CCN(C1CCOCC1)C1CCN(C(=O)c2ccncc2)CC1 | -15%
O=C(CCn1ccnc1)N1CCC(c2nc(CCOc3ccc(F)cc3)no2)C1 (stereo not drawn) | i
CC1Cc2cc(S(=O)(=O)NCc3ccccc3)ccc2N1C(=O)C1CCC1 (stereo not drawn) | 3.5µM*
c1ccc(CNC[C@H]2Cn3c(-c4ccccc4)cnc3CO2)cc1 | 11µM*
CCn1ncc(CN(C)C(=O)c2c(C)oc3c2CN(Cc2ccc(OC)cc2)CC3)c1C | 11µM*
COc1cc(C(=O)N2CCC[C@H]2c2nc(-c3ccccc3Cl)no2)cc(OC)c1OC | 7%
COc1ccc(Cl)cc1NC(=O)Cn1nc2c(cc1=O)CCCCC2 | 7%
CN(Cc1ccc(-n2cccn2)cc1)Cc1nc(Cc2cccc(F)c2)no1 | 5%
O=C1NC2(Cc3ccccc31)CN(CC1CCNC1)C2 (stereo not drawn) | 18%[44.1 µM]
